Results from PubChem BioAssay AID1159580 (chemical genetic matrix, 2015).
Several values for one entry are separate records, joined by “and”; a condition that tells them apart may be missing. Identical values can stand only once. Out of some 5,500 compounds screened, about 2,000 (36%) were called active. Inconclusive results (about 18%) are left out. Cut-off read from the data, not from the text of the source: active = normalized growth mostly below about 0.91 (no sharp cut-off); inconclusive = no clear call, values can overlap the other calls; inactive = mostly above about 0.92. Some of the results follow.

Experiment: chemical genetic growth profiling, strain panel (AID 1159580);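 note: tested at 20 µM; growth read once vehicle control cultures reached saturation at 30 °C; 1 = growth at the plate median or of vehicle wells; lower values mean less growth of the strain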
Conditions: S. cerevisiae deletion strains, growth OD

O=C(O[C@@H]1Cc2c(O)cc(O)cc2O[C@@H]1c1cc(O)c(=O)c2c(O)c(O)cc([C@H]3Oc4cc(O)cc(O)c4C[C@H]3O)c2c1)c1cc(O)c(O)c(O)c1
normalized growth (locus YAL021C, strain ccr4, stronger effect = lower value): 0.0928 (active)
normalized growth (locus YAL026C, strain drs2, stronger effect = lower value): 0.46 (active)
normalized growth (locus YAL030W, strain snc1, stronger effect = lower value): 0.715 (active)
normalized growth (locus YBL061C, strain skt5, stronger effect = lower value): 0.531 (active)
normalized growth (locus YBR009C, strain hhf1, stronger effect = lower value): 0.556 (active)
normalized growth (locus YBR021W, strain FUR4, stronger effect = lower value): 0.918 (inactive)
normalized growth (locus YBR023C, strain chs3, stronger effect = lower value): 0.457 (active)
normalized growth (locus YBR171W, strain sec66, stronger effect = lower value): 0.938 (inactive)
normalized growth (locus YBR229C, strain ROT2, stronger effect = lower value): 0.67 (active)
normalized growth (locus YBR231C, strain swc5, stronger effect = lower value): 0.427 (active)
normalized growth (locus YBR279W, strain paf1, stronger effect = lower value): 0.549 (active)
normalized growth (locus YCL011C, strain gbp2, stronger effect = lower value): 0.62 (active)
normalized growth (locus YCL016C, strain dcc1, stronger effect = lower value): 0.765 (active)
normalized growth (locus YCL029C, strain bik1, stronger effect = lower value): 0.801 (active)
normalized growth (locus YCL061C, strain MRC1, stronger effect = lower value): 0.765 (active)
normalized growth (locus YCL069W, strain vba3, stronger effect = lower value): 0.797 (active)
normalized growth (locus YCR088W, strain abp1, stronger effect = lower value): 0.911 (active)
normalized growth (locus YDL005C, strain med2, stronger effect = lower value): 0.949 (inactive)
normalized growth (locus YDL035C, strain GPR1, stronger effect = lower value): 0.224 (active)
normalized growth (locus YDL040C, strain nat1, stronger effect = lower value): 0.767 (active)
normalized growth (locus YDL074C, strain BRE1, stronger effect = lower value): 0.42 (active)
normalized growth (locus YDL101C, strain DUN1, stronger effect = lower value): 0.233 (active)
normalized growth (locus YDL134C, strain PPH21, stronger effect = lower value): 0.184 (active)
normalized growth (locus YDL185W, strain tfp1, stronger effect = lower value): 0.992 (inactive)
normalized growth (locus YDL192W, strain arf1, stronger effect = lower value): 0.828 (active)
normalized growth (locus YDR001C, strain nth1, stronger effect = lower value): 0.984 (inactive)
normalized growth (locus YDR069C, strain doa4, stronger effect = lower value): 0.116 (active)
normalized growth (locus YDR101C, strain arx1, stronger effect = lower value): 0.896 (active)
normalized growth (locus YDR137W, strain rgp1, stronger effect = lower value): 0.497 (active)
normalized growth (locus YDR150W, strain NUM1, stronger effect = lower value): 0.829 (active)
normalized growth (locus YDR159W, strain sac3, stronger effect = lower value): 0.838 (active)
normalized growth (locus YDR162C, strain NBP2, stronger effect = lower value): 0.144 (active)
normalized growth (locus YDR195W, strain ref2): 0.814 (active)
normalized growth (locus YDR297W, strain sur2, stronger effect = lower value): 0.599 (active)
normalized growth (locus YDR318W, strain mcm21, stronger effect = lower value): 0.877 (active)
normalized growth (locus YDR334W, strain swr1, stronger effect = lower value): 0.571 (active)
normalized growth (locus YDR335W, strain msn5, stronger effect = lower value): 0.638 (active)
normalized growth (locus YDR388W, stronger effect = lower value): 0.93 (inactive)
normalized growth (locus YDR392W, strain spt3, stronger effect = lower value): 0.84 (inactive)
normalized growth (locus YDR502C, strain sam2, stronger effect = lower value): 0.69 (active)
normalized growth (locus YEL003W, strain gim4, stronger effect = lower value): 0.659 (active)
normalized growth (locus YEL037C, strain rad23, stronger effect = lower value): 0.709 (active)
normalized growth (locus YEL061C, strain CIN8 (second series), stronger effect = lower value): 0.936 (inactive)
normalized growth (locus YER015W, strain faa2, stronger effect = lower value): 0.292 (active)
normalized growth (locus YER016W, strain bim1, stronger effect = lower value): 0.859 (active)
normalized growth (locus YER110C, stronger effect = lower value): 1.03 (inactive)
normalized growth (locus YER111C, strain swi4, stronger effect = lower value): 0.694 (active)
normalized growth (locus YER155C, strain BEM2 (second series), stronger effect = lower value): 0.849 (active)
normalized growth (locus YER155C, strain BEM2, stronger effect = lower value): 0.887 (active)
normalized growth (locus YER167W, strain BCK2, stronger effect = lower value): 0.78 (active)
normalized growth (locus YFR010W, strain ubp6, stronger effect = lower value): 0.63 (active)
normalized growth (locus YGL078C, strain dbp3, stronger effect = lower value): 1.02 (inactive)
normalized growth (locus YGL086W, strain mad1, stronger effect = lower value): 0.669 (active)
normalized growth (locus YGL167C, strain pmr1, stronger effect = lower value): 0.422 (active)
normalized growth (locus YGL173C, strain kem1, stronger effect = lower value): 0.277 (active)
normalized growth (locus YGL227W, strain vid30, stronger effect = lower value): 0.991 (inactive)
normalized growth (locus YGL240W, strain doc1, stronger effect = lower value): 0.81 (active)
normalized growth (locus YGL248W, strain PDE1, stronger effect = lower value): 0.474 (active)
normalized growth (locus YGL253W, strain hxk2, stronger effect = lower value): 0.588 (active)
normalized growth (locus YGR135W, strain pre9, stronger effect = lower value): 0.789 (active)
normalized growth (locus YGR252W, strain gcn5, stronger effect = lower value): 0.75 (active)
normalized growth (locus YHR013C, strain ard1, stronger effect = lower value): 0.329 (active)
normalized growth (locus YHR027C, strain rpn1, stronger effect = lower value): 0.191 (active)
normalized growth (locus YHR030C, strain SLT2, stronger effect = lower value): 1.01 (inactive)
normalized growth (locus YHR079C, strain IRE1 (second series), stronger effect = lower value): 0.946 (inactive)
normalized growth (locus YHR079C, strain IRE1, stronger effect = lower value): 1.03 (inactive)
normalized growth (locus YHR094C, strain hxt1, stronger effect = lower value): 1.02 (inactive)
normalized growth (locus YHR129C, strain ARP1, stronger effect = lower value): 0.565 (active)
normalized growth (locus YHR142W, strain chs7, stronger effect = lower value): 0.532 (active)
normalized growth (locus YHR200W, strain rpn10, stronger effect = lower value): 0.845 (active)
normalized growth (locus YIL066C, strain RNR3, stronger effect = lower value): 0.153 (active)
normalized growth (locus YIL073C, strain SPO22, stronger effect = lower value): 0.198 (active)
normalized growth (locus YIL125W, strain kgd1, stronger effect = lower value): 1.04 (inactive)
normalized growth (locus YIR030C, strain dcg1, stronger effect = lower value): 0.973 (inactive)
normalized growth (locus YJL092W, strain hpr5, stronger effect = lower value): 0.882 (active)
normalized growth (locus YJL095W, strain BCK1 (second series), stronger effect = lower value): 0.489 (active)
normalized growth (locus YJL095W, strain BCK1, stronger effect = lower value): 0.185 (active) and 0.996 (inactive)
normalized growth (locus YJL115W, strain asf1, stronger effect = lower value): 0.947 (inactive)
normalized growth (locus YJL129C, strain trk1, stronger effect = lower value): 0.829 (active)
normalized growth (locus YJL134W, strain LCB3, stronger effect = lower value): 0.825 (active)
normalized growth (locus YJL154C, strain vps35, stronger effect = lower value): 0.886 (active)
normalized growth (locus YJL164C, strain tpk1, stronger effect = lower value): 0.489 (active)
normalized growth (locus YJL166W, strain qcr8, stronger effect = lower value): 0.485 (active)
normalized growth (locus YJL168C, strain set2, stronger effect = lower value): 0.997 (inactive)
normalized growth (locus YJL187C, strain SWE1 (second series), stronger effect = lower value): 0.13 (active)
normalized growth (locus YJL187C, strain SWE1, stronger effect = lower value): 0.604 (active)
normalized growth (locus YJR043C, strain POL32, stronger effect = lower value): 0.244 (active)
